{"source": "PubChem BioAssay AID1479144", "about": "(National Center for Advancing Translational Sciences (NCATS), 2020)", "note": "Records with an inconclusive call do not appear. Entries that show only a call come without a potency. The source made the active and inactive calls. The call rests on the fitted dose curve."}
{"experiment": "Confirmatory qHTS for Vero E6 cytotoxicity: counterscreen for inhibitors of SARS-S pseudo-typed particle cell entry", "conditions": "cell viability; series mostly up to 57.1 µM"}
{"smiles": "CC(C)(C)NC(=O)[C@H]1CC[C@H]2[C@@H]3CC[C@H]4NC(=O)C=C[C@]4(C)[C@H]3CC[C@]12C", "Potency": "inactive"}
{"smiles": "O=C1CCc2ccc(OCCCCN3CCN(c4cccc(Cl)c4Cl)CC3)cc2N1", "Potency": "inactive"}
{"smiles": "CCCCCCCCCCCCOCCOCCOCCOCCOCCOCCOCCOCCOCCO", "Potency": "inactive"}
{"smiles": "CCOc1ccc(Cc2nccc3cc(OCC)c(OCC)cc23)cc1OCC", "Potency": "27.1 µM (active)"}
{"smiles": "COc1cc2nccc(Oc3ccc(NC(=O)NC4CC4)c(Cl)c3)c2cc1C(N)=O", "Potency": "inactive"}
{"smiles": "CCCCc1oc2ccccc2c1C(=O)c1cc(I)c(OCCN(CC)CC)c(I)c1", "Potency": "inactive"}
{"smiles": "CN1CCCCC1CCN1c2ccccc2Sc2ccc(S(C)=O)cc21", "note": "(configuration not stated)", "Potency": "inactive"}
{"smiles": "Cc1c(N)nc(C(CC(N)=O)NCC(N)C(N)=O)nc1C(=O)NC(C(=O)NC(C)C(O)C(C)C(=O)NC(C(=O)NCCc1nc(-c2nc(C(=O)NCCCN[C@@H](C)c3ccccc3)cs2)cs1)C(C)O)C(O[C@@H]1O[C@@H](CO)[C@@H](O)[C@H](O)[C@@H]1O[C@H]1O[C@H](CO)[C@@H](O)[C@H](OC(N)=O)[C@@H]1O)c1cnc[nH]1", "note": "(some centres not stated)", "Potency": "inactive"}
{"smiles": "CCN1CCN(Cc2ccc(Nc3ncc(F)c(-c4cc(F)c5nc(C)n(C(C)C)c5c4)n3)nc2)CC1", "Potency": "inactive"}
{"smiles": "CN1CC[C@H](CN2c3ccccc3Sc3ccccc32)C1", "Potency": "inactive"}
{"smiles": "CCCCCCCCCCCC[n+]1ccc2ccccc2c1", "Potency": "3.83 µM (active)"}
{"smiles": "CC(C)C[C@H](NC(=O)[C@H](CCc1ccccc1)NC(=O)CN1CCOCC1)C(=O)N[C@@H](Cc1ccccc1)C(=O)N[C@@H](CC(C)C)C(=O)[C@@]1(C)CO1", "Potency": "0.681 µM (active)"}
{"smiles": "CNCCCC12CCC(c3ccccc31)c1ccccc12", "Potency": "inactive"}
{"smiles": "CCCCCCOC(=O)NC(=N)c1ccc(NCc2nc3cc(C(=O)N(CCC(=O)OCC)c4ccccn4)ccc3n2C)cc1", "Potency": "inactive"}
{"smiles": "N#CC(c1ccc(Cl)cc1)c1c(Cl)cc(-n2ncc(=O)[nH]c2=O)cc1Cl", "note": "(configuration not stated)", "Potency": "24.1 µM (active)"}
{"smiles": "Cc1cn([C@H]2C[C@H](N=[N+]=[N-])[C@@H](CO)O2)c(=O)[nH]c1=O", "Potency": "inactive"}
{"smiles": "COc1cccc2c1C(=O)c1c(O)c3c(c(O)c1C2=O)C[C@@](O)(C(C)=O)C[C@@H]3O[C@H]1C[C@H](N)[C@H](O)[C@H](C)O1", "Potency": "13.6 µM (active)"}
{"smiles": "COC(=O)C1=C(C)NC(C)=C(C(=O)OCC(C)C)C1c1ccccc1[N+](=O)[O-]", "note": "(configuration not stated)", "Potency": "27.1 µM (active)"}
{"smiles": "N=C(N)c1ccc(OCCCCCOc2ccc(C(=N)N)cc2)cc1", "Potency": "21.5 µM (active)"}
{"smiles": "CC[C@@]1(O)C(=O)OCc2c1cc1n(c2=O)Cc2c-1nc1ccccc1c2/C=N/OC(C)(C)C", "Potency": "17.1 µM (active)"}
{"smiles": "CN1CCC(=C2c3ccccc3C=Cc3ccccc32)CC1", "Potency": "inactive"}
{"smiles": "CCN(CC)Cc1cc(Nc2ccnc3cc(Cl)ccc23)ccc1O", "Potency": "inactive"}
{"smiles": "CC(C)(C)NCC(O)COc1ccccc1C1CCCC1", "note": "(configuration not stated)", "Potency": "inactive"}
{"smiles": "Nc1ccn([C@@H]2O[C@H](CO)[C@@H](O)C2(F)F)c(=O)n1", "Potency": "inactive"}
{"smiles": "Oc1c(Cl)cc(Cl)c(Cl)c1Cc1c(O)c(Cl)cc(Cl)c1Cl", "Potency": "4.82 µM (active)"}
{"smiles": "CC(C)(C)C(=O)OCOP(=O)(COCCn1cnc2c(N)ncnc21)OCOC(=O)C(C)(C)C", "Potency": "inactive"}
{"smiles": "COc1cc2c(cc1Cc1cccc(Cl)c1F)c(=O)c(C(=O)O)cn2[C@H](CO)C(C)C", "Potency": "inactive"}
{"smiles": "CC(=O)N1CCN(c2ccc(OC[C@H]3CO[C@](Cn4ccnc4)(c4ccc(Cl)cc4Cl)O3)cc2)CC1", "Potency": "inactive"}
{"smiles": "C/C=C(/C)C(=O)O[C@H]1C(C)=CC23C(=O)C(C=C(CO)[C@@H](O)[C@]12O)[C@H]1[C@@H](C[C@H]3C)C1(C)C", "note": "(some centres not stated)", "Potency": "inactive"}
{"smiles": "CN1CCC[C@@H]1CCO[C@](C)(c1ccccc1)c1ccc(Cl)cc1", "Potency": "inactive"}
{"smiles": "O=c1[nH]c(=O)n([C@H]2C[C@H](O)[C@@H](CO)O2)cc1C(F)(F)F", "Potency": "inactive"}
{"smiles": "COc1ccc(Cc2nccc3cc(OC)c(OC)cc23)cc1OC", "Potency": "inactive"}
